The values below come from PubChem BioAssay (Tox21).

Test [1] is described as follows: qHTS assay to identify small molecule agonists of the androgen receptor (AR) signaling pathway in the presence of an antagonist - cell viability counter screen (AID 1259379). Note: nearly all actives have a fitted effect of over 25% in size. Note: potency is the fitted concentration of half-maximal effect. The method, boiled down: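 Each compound was tested at 15 concentrations on MDA-kb2 cells in the presence of 3.0uM nilutamide. Viability was measured by CellTiter-Fluor fluorescence after a 16 hr incubation at 37C in a CO2-free atmosphere.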

A short description of test [2]: qHTS assay to identify small molecule agonists of the estrogen receptor beta (ER-beta) signaling pathway - cell viability counter screen (AID 1259380). Note: nearly all actives have a fitted effect of over 30% in size. Note: potency is the fitted concentration of half-maximal effect. The method, boiled down:
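Compounds dissolved in DMSO were pin-transferred onto ER-beta-UAS-bla HEK293T cells that had settled 6 hr, and exposure ran 16 hr at 37C. Following the reporter read, CellTiter-Glo luminescence after 30 min at room temperature indicated cytotoxicity.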
(In qHTS, concentration-response curves come from the screen itself.)

Test [3] is described as follows: qHTS assay to identify small molecule antagonists of the estrogen receptor beta (ER-beta) signaling pathway - cell viability counter screen (AID 1259382). Note: nearly all actives have a fitted effect of over 55% in size. Note: potency is the fitted concentration of half-maximal effect. In a few lines:
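CellTiter-Glo ATP luminescence measured after the LiveBLAzer read in the same wells; ER-beta-UAS-bla HEK293T cells, 16 hr compound treatment with 1nM 17-beta-estradiol agonist at 37C, 5% CO2.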

The nature of test [4]: qHTS assay to identify small molecule agonists of the estrogen receptor alpha (ER-alpha) signaling pathway in the presence of an antagonist - cell viability counter screen (AID 1259386).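 Note: cells exposed to compounds for 22 h at 37 °C before the viability read; nearly all actives have a fitted effect of over 30% in size.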 Note: potency is the fitted concentration of half-maximal effect. In a few lines: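 Using estrogen-depleted VM7Luc4E2 cells, the 15-concentration compound series was applied together with 10.0nM ICI-182,780 and incubated 22hr at 37C/5% CO2. Cell viability was then scored by CellTiter-Fluor.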

Test [5] concerns the target Progesterone receptor (Homo sapiens) (UniProt P06401). Nature of the test: qHTS assay to identify small molecule agonists of the progesterone receptor (PR) signaling pathway (AID 1346784; calls by dose curve; note: nearly all actives have a fitted effect of over 30% in size; note: potency is the fitted concentration of half-maximal effect). In a few lines:
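Using charcoal-stripped serum (2%) to limit endogenous steroids, PR-UAS-bla HEK 293T cells received compounds for 16 hr at 37C after 6 hr plating; beta-lactamase FRET fluorescence was recorded following 2 hr substrate loading at room temperature.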

Test [6] shares this target. Nature of the test: qHTS assay to identify small molecule antagonists of the progesterone receptor (PR) signaling pathway (AID 1346795; active = well fitted inhibition curve with a large enough effect in the signal ratio in the repeat runs, not every such curve was filed as active; the % refers to the signal ratio; note: potency is the fitted concentration of half-maximal effect). In a few lines: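 Inhibition of R5020-induced (1 nM final) beta-lactamase reporter signal in PR-UAS-bla HEK293T cells was scored by FRET fluorescence after overnight (16 hr) compound treatment.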
A short description of test [7]: qHTS assay to identify small molecule antagonists of the progesterone receptor (PR) signaling pathway - cell viability counter screen (AID 1346798). Note: series mostly up to about 92 µM; nearly all actives have a fitted effect of over 50% in size. The method, boiled down:
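ATP content as viability readout: CellTiter-Glo luminescence, 30 min room temperature, in PR-UAS-bla HEK293T cells after 16 hr compound/R5020 treatment at 37C and 5% CO2.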

The nature of test [8]: qHTS assay to identify small molecule agonists of the progesterone receptor (PR) signaling pathway - cell viability counter screen (AID 1346799; calls by dose curve; note: nearly all actives have a fitted effect of over 45% in size; note: potency is the fitted concentration of half-maximal effect). The method, boiled down:
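Cytotoxicity in PR-bla HEK293T cells: 16 h compound, 37C; CellTiter-Glo added post-FRET read; luminescence after 30 min RT.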

A short description of test [9]: qHTS assay to identify small molecule antagonists of the TGF-beta/Smad signaling pathway - cell viability counter screen (AID 1346824). Note: nearly all actives have a fitted effect of over 50% in size. The method, boiled down: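 SBE-bla HEK 293T cells, incubated overnight, then compound plus 0.25 ng/mL TGF-beta1 (stock added) for 5 hr at 37 C. Viability was read in the same wells by CellTiter-Glo luminescence after 30 min at room temperature.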

Test [10] in a line: qHTS assay to identify small molecule agonists of the TGF-beta/Smad signaling pathway - cell viability counter screen (AID 1346829). Note: top concentration of the series differs between compounds; nearly all actives have a fitted effect of over 45% in size. The method, boiled down:
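Luminescence from CellTiter-Glo, read after a 30 min room-temperature incubation, gives cell viability of SBE-bla HEK 293T cells treated 5 hr with compounds at 37 C.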

Test [11] in a line: qHTS assay to identify small molecule agonists of the TGF-beta/Smad signaling pathway (AID 1346859; active = well fitted activation curve with a large enough effect in the signal ratio in the repeat runs, not every such curve was filed as active; the % refers to the signal ratio; note: series mostly up to about 77 µM). The method, boiled down:
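Stable Smad binding element-beta-lactamase HEK 293T cells; 5 hr compound exposure at 37 C under 5% CO2; 2 hr room-temperature substrate step; fluorescence excited at 405 nm, collected at 460 nm and 530 nm.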

Test [12] deals with Thyrotropin-releasing hormone receptor (Homo sapiens) (UniProt P34981). The test can be described thus: qHTS assay to identify small molecule antagonists of the thyrotropin-releasing hormone receptor (TRHR) signaling pathway (AID 1346877; active = well fitted inhibition curve with a large enough effect in the repeat runs, not every such curve was filed as active; note: series mostly up to about 51 µM). In a few lines:
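Calcium signal in dye-loaded TRHR/HEK293 cells; compounds added 5 min before TRH (1 nM final); fluorescence monitored 3 min at 1 s steps.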

The target is the same in test [13]. The test can be described thus: qHTS assay to identify small molecule agonists of the thyrotropin-releasing hormone receptor (TRHR) signaling pathway (AID 1346891; calls by dose curve;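 note: HEK293 cells expressing TRHR with calcium dye readout; series mostly up to about 58 µM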). In a few lines:
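In 1536-format, 1500 TRHR-Hek293 cells per well grew 18 h, took up calcium dye for 2 h at 37 °C, received compound, and were read kinetically; 15-point titrations, triplicates.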

A short description of test [14]: Human pregnane X receptor (PXR) small molecule agonists, qHTS cell viability counter screen (AID 1346977). Note: nearly all actives have a fitted effect of over 50% in size. Note: potency is the fitted concentration of half-maximal effect. In a few lines: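 Readout is CellTiter-Fluor fluorescence from PXR-Luc HepG2 cells. Plated cells rested 5hr, then were treated with compounds for 24hr at 37C and 5% CO2, with reagent present during the last hour.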
Test [15] is described as follows: qHTS assay to identify small molecule agonists or antagonists of the thyroid stimulating hormone receptor (TSHR) signaling pathway - wild type cell line counter screen (AID 1259384; calls by dose curve). The method, boiled down:
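Wild-type Hek293 cells, 800/well, 18 h at 37C, then compound with Ro20-1724 for 30 min RT. cAMP by HTRF (cAMP-d2/anti-cAMP cryptate), 1 h RT, fluorescence read. 15 concentrations, triplicates.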

The target in test [16] is Thyrotropin receptor (Homo sapiens) (UniProt P16473). Nature of the test: qHTS assay to identify small molecule antagonists of the thyroid stimulating hormone receptor (TSHR) signaling pathway (AID 1259385; calls by dose curve; note: nearly all actives have a fitted effect of over 20% in size). The method, boiled down: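 TSHR-HEK293 cells (800/well) plated 18 h, then compounds with Ro20-1724 and TSH at 1.5 ng/mL final, 30 min at room temperature. cAMP quantified by HTRF (cAMP-d2/anti-cAMP-cryptate, 1 h); 15 concentrations in triplicate.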

Several values for one entry are separate records, joined by “and”; a condition that tells them apart may be missing. Identical values can stand only once. Results filed as inconclusive are left out. Some structures have more than one record in an assay (separate samples or runs), and their calls can disagree. Activity calls are given as the source filed them. Unless noted, calls come from the whole dose curve; as a rule, active = well fitted curve in the direction sought with a large enough effect in the repeat runs; inconclusive = weak or mixed curves; inactive = no such curve, though single readings can be large; an effect the other way counts as inactive or inconclusive.
% is set by controls: 0 for no effect and ±100 for the full control effect.

Chain of Thyrotropin-releasing hormone receptor (Homo sapiens) (P34981 whole entry, looked up): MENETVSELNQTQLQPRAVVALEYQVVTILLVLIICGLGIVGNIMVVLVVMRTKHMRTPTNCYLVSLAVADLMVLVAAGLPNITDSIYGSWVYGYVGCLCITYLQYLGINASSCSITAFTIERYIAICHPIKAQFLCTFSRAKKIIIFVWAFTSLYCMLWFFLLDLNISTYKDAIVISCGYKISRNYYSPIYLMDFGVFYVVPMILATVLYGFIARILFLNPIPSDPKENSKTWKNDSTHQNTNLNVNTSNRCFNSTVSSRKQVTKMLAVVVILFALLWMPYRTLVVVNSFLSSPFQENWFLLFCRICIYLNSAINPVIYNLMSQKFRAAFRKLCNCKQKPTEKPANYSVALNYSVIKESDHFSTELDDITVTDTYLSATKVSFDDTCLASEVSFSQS
Chain of Thyrotropin receptor (Homo sapiens) (P16473 whole entry, looked up): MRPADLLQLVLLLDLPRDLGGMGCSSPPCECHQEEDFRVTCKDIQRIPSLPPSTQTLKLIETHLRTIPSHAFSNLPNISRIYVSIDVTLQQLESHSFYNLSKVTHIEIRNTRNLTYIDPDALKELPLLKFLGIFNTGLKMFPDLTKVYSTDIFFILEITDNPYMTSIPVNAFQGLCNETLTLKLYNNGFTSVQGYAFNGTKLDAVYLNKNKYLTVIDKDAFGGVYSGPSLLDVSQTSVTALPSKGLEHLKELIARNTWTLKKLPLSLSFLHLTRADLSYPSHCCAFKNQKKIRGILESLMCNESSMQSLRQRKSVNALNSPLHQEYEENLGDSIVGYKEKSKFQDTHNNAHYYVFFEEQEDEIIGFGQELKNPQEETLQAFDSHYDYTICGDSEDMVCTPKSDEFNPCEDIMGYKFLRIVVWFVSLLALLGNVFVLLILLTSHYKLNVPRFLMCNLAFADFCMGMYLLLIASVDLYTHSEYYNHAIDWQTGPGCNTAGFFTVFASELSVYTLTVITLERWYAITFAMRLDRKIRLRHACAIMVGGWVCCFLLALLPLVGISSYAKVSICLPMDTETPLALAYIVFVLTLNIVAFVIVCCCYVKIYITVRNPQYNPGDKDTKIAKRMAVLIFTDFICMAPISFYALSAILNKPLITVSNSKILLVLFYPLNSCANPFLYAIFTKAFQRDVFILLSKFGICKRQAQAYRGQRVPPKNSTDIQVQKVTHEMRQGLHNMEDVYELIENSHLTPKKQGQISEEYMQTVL
Chain of Progesterone receptor (Homo sapiens) (P06401 whole entry, looked up): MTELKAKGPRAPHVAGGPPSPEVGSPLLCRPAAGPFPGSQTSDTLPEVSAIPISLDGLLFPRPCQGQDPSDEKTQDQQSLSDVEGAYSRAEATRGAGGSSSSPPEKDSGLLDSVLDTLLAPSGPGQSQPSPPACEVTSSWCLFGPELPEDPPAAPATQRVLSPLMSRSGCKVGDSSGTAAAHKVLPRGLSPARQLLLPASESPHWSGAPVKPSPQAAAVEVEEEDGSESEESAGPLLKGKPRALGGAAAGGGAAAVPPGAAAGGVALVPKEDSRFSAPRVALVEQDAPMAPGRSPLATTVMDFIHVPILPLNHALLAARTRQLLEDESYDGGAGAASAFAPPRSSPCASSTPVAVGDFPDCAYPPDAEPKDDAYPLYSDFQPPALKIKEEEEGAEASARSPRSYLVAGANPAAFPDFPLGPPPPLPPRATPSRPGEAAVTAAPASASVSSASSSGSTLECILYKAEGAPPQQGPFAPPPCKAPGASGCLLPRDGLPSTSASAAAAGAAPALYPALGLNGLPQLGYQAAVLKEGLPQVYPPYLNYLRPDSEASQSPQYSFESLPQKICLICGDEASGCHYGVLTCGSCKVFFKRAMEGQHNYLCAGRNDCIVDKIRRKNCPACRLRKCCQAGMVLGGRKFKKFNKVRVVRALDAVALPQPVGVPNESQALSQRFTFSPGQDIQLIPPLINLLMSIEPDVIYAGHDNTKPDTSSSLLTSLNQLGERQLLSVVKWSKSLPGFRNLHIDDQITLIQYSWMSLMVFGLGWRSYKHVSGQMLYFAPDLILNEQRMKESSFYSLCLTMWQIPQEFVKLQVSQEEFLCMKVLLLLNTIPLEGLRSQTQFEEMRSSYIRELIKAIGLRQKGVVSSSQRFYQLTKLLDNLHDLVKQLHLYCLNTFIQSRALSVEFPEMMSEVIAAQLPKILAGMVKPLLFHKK

Turning to `O=c1nc(O)n(Cl)c(=O)n1Cl`, the Potency entry in [1], in [2], in test [3], in test [4], in [5] and in [6] was “inactive” each time. Also, the Potency entry in [7], in test [8], in [9], in test [10], in test [11] and in test [12] was “inactive” in each case. The Potency entry in [13] and in test [14] was “inactive” each time.
For `CCCCCCCCn1cc[n+](C)c1`, the Potency in test [1] was 4.85 µM (active) [middle of 4 runs]; in test [14], 9.68 µM (active) and 7.76 µM (active) and 8.72 µM (active). Further, the Potency result in test [3], in test [15], in test [16], in test [5], in [6] and in test [7] was “inactive” each time. Further, the Potency result in test [9], in test [10] and in test [11] was “inactive” in each case.
Turning to `CCCCCCCCCCCC(=O)O`, the Potency entry in test [1], in test [3], in test [15], in test [16], in test [4] and in [5] was “inactive” throughout. The Potency result in test [6], in [7], in test [8], in test [9], in test [10] and in test [11] was “inactive” throughout. The Potency result in [14] is “inactive”. For the same molecule, the Potency in test [2] was 43.3 µM (active).
For `CCCCCCCCCCn1cc[n+](C)c1`, the Potency result is “inactive and 2.73 µM (active)” in [2]; 31.4 µM (active) and 48.5 µM (active) and 27.3 µM (active) in test [6]; 2.76 µM (active) in test [14]. In addition, the Potency result in test [3], in [5], in test [7], in test [9], in test [10] and in [11] was “inactive” in each case.
On to `O=C(O)COc1ccc(Cl)cc1Cl`, for which the Potency entry in test [1], in test [2], in test [3], in test [4], in [5] and in test [6] was “inactive” in each case. In addition, the Potency result in test [7], in [8], in test [9], in test [10], in test [11] and in [14] was “inactive” each time.
For the molecule `O=S(=O)(O)O`, the Potency entry in test [1], in [2], in test [3], in test [4], in test [7] and in [8] was “inactive” in each case. In addition, the Potency entry in test [9], in test [10], in test [11] and in test [14] was “inactive” in each case.
`CCCCCCn1cc[n+](C)c1`: the Potency in test [1] was 50.5 µM (active) [middle of 6 runs]; in test [14] it was 13.9 µM (active). The Potency result in test [2], in test [3], in test [4], in test [5], in [6] and in test [7] was “inactive” in each case. For the same molecule, the Potency result in test [8], in test [9], in test [10] and in test [11] was “inactive” throughout.
Consider `CC(=O)O`, for which the Potency entry in [1], in test [2], in [3], in [4], in [6] and in test [7] was “inactive” throughout. In addition, the Potency result in test [8], in test [9], in test [10], in [11] and in test [14] was “inactive” in each case. Moreover, the Potency entry in test [5] is “inactive and 392 nM (active)”.
As for `CCCCCCCCCCCCCCCCn1cc[n+](C)c1`, the Potency entry is “inactive and 61.7 µM (active) and 30.7 µM (active)” in [3]; “inactive and 55 µM (active) and 21.7 µM (active)” in test [4]; “inactive and 21.7 µM (active)” in [6]; “inactive and 61.7 µM (active) and 30.7 µM (active)” in [8]. Besides, the Potency entry in [15], in test [16], in test [5] and in test [11] was “inactive” each time.
For the molecule `CC[N+](CC)(CC)CC`, the Potency result in [1], in test [2], in test [3], in test [15], in test [16] and in test [4] was “inactive” each time. The Potency entry in test [5], in test [6], in test [7], in test [8], in [9] and in test [10] was “inactive” each time. The Potency result in test [11] and in test [14] was “inactive” throughout.
